Assay results reported in PubChem BioAssay (NCATS).
Results filed as inconclusive are left out. Active and inactive are the calls of the source. Calls follow the shape of the dose curve; as a rule, active = well fitted inhibition curve with a large enough effect; inconclusive = small, poorly fitted or top-dose-only effect; inactive = no such curve, though single readings can be large or run the other way.

assay: P-glycoprotein substrates identified in KB-3-1 adenocarcinoma cell line, qHTS therapeutic library screen (AID 1346986); settings: KB-3-1 parental cells viability, CellTiter-Glo, 72 h; series mostly up to 44.5 µM; activity change, negative = cytotoxicity: at the top concentration; also: nearly all actives have a fitted effect of over 60% in size
Summary of the method: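 Using luminescence to quantify ATP, parental and P-gp-overexpressing KB cells were compared after 72 h compound titration. KB-8-5-11 was also run with the P-gp inhibitor tariquidar.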

| Compound | outcome |
| --- | --- |
| COc1cc(C(O)C(CO)Oc2ccc(CCCO[C@@H]3O[C@@H](C)[C@H](O)[C@@H](O)[C@H]3O)cc2OC)ccc1O (stereo partly drawn) | inactive [at 17.4 µM] |
| C=C/C=C/[C@@H]1OC[C@H](/C=C/C=C/C)[C@H]1O | inactive [at 93.4 µM] |
| C=C1C(=O)OC2CC(C)=C(C(C)CCCO[C@@H]3O[C@H](CO)[C@@H](O)[C@H](O)[C@H]3O)C(O)C12 (stereo partly drawn) | inactive [at 17.4 µM] |
